{
  "source": "PubChem BioAssay AID602357",
  "about": "(National Center for Advancing Translational Sciences (NCATS), 2012)",
  "note": "Inconclusive results are not listed. A number with no mark means an inactive call. Active and inactive are the calls of the source. The call rests on the fitted dose curve; in most records, active means well fitted inhibition curve with a large enough effect; inconclusive means small, poorly fitted or top-dose-only effect; inactive means no such curve, though single readings can be large or run the other way.",
  "data": [
    {"target": "Luciferin 4-monooxygenase (Photinus pyralis) (UniProt P08659)", "sequence (P08659 whole entry, looked up)": "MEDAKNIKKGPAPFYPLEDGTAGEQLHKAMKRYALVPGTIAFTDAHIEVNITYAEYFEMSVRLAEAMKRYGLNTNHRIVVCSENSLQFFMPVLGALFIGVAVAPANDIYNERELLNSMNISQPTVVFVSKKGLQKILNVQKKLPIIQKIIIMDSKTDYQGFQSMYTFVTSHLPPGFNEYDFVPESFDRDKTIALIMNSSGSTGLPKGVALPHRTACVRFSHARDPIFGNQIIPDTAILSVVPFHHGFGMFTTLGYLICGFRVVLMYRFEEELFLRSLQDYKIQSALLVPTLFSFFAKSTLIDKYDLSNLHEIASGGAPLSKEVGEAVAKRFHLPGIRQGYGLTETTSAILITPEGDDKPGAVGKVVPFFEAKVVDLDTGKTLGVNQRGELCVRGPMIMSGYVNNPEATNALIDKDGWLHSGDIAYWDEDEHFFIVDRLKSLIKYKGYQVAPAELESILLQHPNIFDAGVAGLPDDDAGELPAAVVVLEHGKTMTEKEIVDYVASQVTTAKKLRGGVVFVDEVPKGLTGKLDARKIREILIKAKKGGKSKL", "experiment": "FLuc inhibitory activity for the follow-up compounds in a biochemical assay with Km concentrations of substrate", "conditions": "purified FLuc, Km substrates, luminescence; series mostly up to 57.5 µM; activity change, negative = inhibition: at the top concentration", "description": "NCGC Assay Overview: Firefly (Photinus pyralis) luciferase is one of the most commonly used transcriptional reporters. It is considered one of the more dynamically responsive reporters - that is, responsive to changes in reporter transcription - as it requires no post-translational modifications and is enzymatically active directly after protein synthesis (Wood, 1998). With no endogenous expression in mammalian cells and without the requirement of external excitation, it offers very little background signal, thus generally providing excellent signal to background for most assays. Previous profiling work to determine the prevalence of compounds that affect FLuc enzymatic activity (PubChem AID 411) identified that ~3% of the MLSMR library (then at ~72K) inhibited FLuc. […] Of the compounds identified in this profile that inhibited FLuc, 151 compounds were selected for further analysis, in an effort to better understand their mode of inhibiting FLuc. The assay described here confirms the FLuc inhibitory activity of the 151 compounds.\nNCGC Assay Protocol Summary: Reagents: 50mM Tris acetate, pH 7.5; 10mM Mg acetate; 10uM D-luciferin (Sigma #L9504); 10uM ATP; 0.01% Tween-20; 0.05% BSA; 10nM P. pyralis luciferase (Sigma #L9506) Control compounds used were two known firefly luciferase inhibitors (3-(5-(3-chlorophenyl)-1,2,4-oxadiazol-3-yl)benzoic acid and 5-(2-fluorophenyl)-3-phenyl-1,2,4-oxadiazole), and DMSO. Three microliters containing firefly luciferase substrates in buffer (final concentrations: 50mM Tris acetate, pH 7.5, 10mM Mg acetate, 0.01% Tween-20, 0.05% BSA, 10uM D-luciferin, and 10uM ATP) are dispensed into each well of a Greiner white, solid-bottom 1536-well format plate using a flying reagent dispenser (FRD). These assay plates were then treated with 23nL of compound or DMSO using a Kalypsys pin tool, which allows for delivery of a 12-point intraplate titration of each compound to the assay plate (quantitative HTS), with a final compound concentrations ranging from approximately ~60uM to 0.3nM. One microliter of firefly luciferase in 500mM Tris-acetate buffer was then delivered by FRD to each well for a final enzyme concentration of 10nM. Luciferase activity was then measured using a ViewLux CCD imager (PerkinElmer), with an average exposure time of 2-30 seconds (2X binning, medium/high gain).", "units": {"activity change, negative = inhibition": "%"}, "values": [
      {"smiles": "O=C(Nc1ccccc1C(=O)Nc1ccccc1C(=O)O)c1ccccc1", "Potency": "16.3 µM (active)"},
      {"smiles": "COc1ccc2nc(NC(=O)c3cnccn3)sc2c1", "Potency": "2.91 µM (active)"},
      {"smiles": "CC(C)Oc1ccc(C(=O)Nc2ccc(-c3nc4ccccc4s3)cc2)cc1", "activity change, negative = inhibition": -2.68},
      {"smiles": "O=C(O)c1ccc(NC(=O)c2ccccc2NC(=O)c2ccccc2Br)cc1", "Potency": "23.1 µM (active)"},
      {"smiles": "COc1cccc(OC)c1C(=O)Nc1cccc(C(=O)Nc2cccc(C(=O)O)c2)c1", "Potency": "5.8 µM (active)"},
      {"smiles": "O=C(COC(=O)c1ccccc1[N+](=O)[O-])c1ccc2c(c1)OCO2", "Potency": "0.0058 µM (active)"},
      {"smiles": "COc1ccc2nc(NC(=O)c3ccc([N+](=O)[O-])o3)sc2c1", "Potency": "3.66 µM (active)"},
      {"smiles": "CN=c1scc(-c2ccccc2F)n1/N=C/c1ccc[nH]1", "Potency": "0.0461 µM (active)"},
      {"smiles": "COc1ccc2nc(NC(=O)c3nc(S(=O)(=O)Cc4ccc(C)cc4)ncc3Cl)sc2c1", "activity change, negative = inhibition": -9.87},
      {"smiles": "O=C(O)c1ccc(NC(=O)c2cccc(C(=O)Nc3ccc(C(=O)O)cc3)c2)cc1", "activity change, negative = inhibition": -8.45},
      {"smiles": "COc1ccc(C(=O)Nc2cccc(C(=O)O)c2)cc1S(=O)(=O)N1CCCC1", "Potency": "5.17 µM (active)"},
      {"smiles": "O=C(Nc1ccccc1C(=O)O)c1ccc(NC(=O)C2CCCO2)cc1", "note": "(stereo not given)", "Potency": "16.3 µM (active)"},
      {"smiles": "CN(C)S(=O)(=O)c1ccc(C(=O)Nc2cccc(C(=O)O)c2)cc1", "Potency": "10.3 µM (active)"},
      {"smiles": "Cc1ccc2nc(-c3ccc(NC(=O)CN4CCN(C(=O)c5ccco5)CC4)cc3)sc2c1", "Potency": "5.8 µM (active)"},
      {"smiles": "O=C(Nc1ccccc1-c1nc2ccccc2s1)c1ccc(Br)o1", "activity change, negative = inhibition": -1.3},
      {"smiles": "COc1ccc2nc(NC(=O)C3CCN(S(=O)(=O)c4cccnc4)CC3)sc2c1", "activity change, negative = inhibition": -9.68},
      {"smiles": "CCOC(=O)N1CCN(CC(=O)Nc2nc3ccc(OC)cc3s2)CC1", "activity change, negative = inhibition": -13.5},
      {"smiles": "CN(C)S(=O)(=O)c1ccc(C(=O)Nc2ccccc2C(=O)O)cc1", "Potency": "13 µM (active)"},
      {"smiles": "COc1ccc(CC(=O)Nc2cccc(C(=O)Nc3ccccc3C(=O)O)c2)cc1OC", "Potency": "41.1 µM (active)"},
      {"smiles": "COc1cc(C(=O)Nc2cc(C)c(O)c(-c3nc4ccccc4s3)c2)cc(OC)c1OC", "activity change, negative = inhibition": -10.3},
      {"smiles": "O=C(Nc1ccc(-c2nc3ccccc3s2)cc1)C1=COCCO1", "Potency": "0.0919 µM (active)"},
      {"smiles": "O=S(=O)(c1ccc(-c2nc3ccccc3s2)cc1)N1CCCC1", "activity change, negative = inhibition": -0.117},
      {"smiles": "O=C(Nc1ccccc1C(=O)O)c1cccc(S(=O)(=O)N2CCCC2)c1", "Potency": "13 µM (active)"},
      {"smiles": "COc1c(C)cccc1C(=O)Nc1ccc(-c2nc3ccccc3s2)c(Cl)c1", "activity change, negative = inhibition": -5.09},
      {"smiles": "COc1ccc2nc(NC(=O)c3cccc(S(=O)(=O)N4CCOCC4)c3)sc2c1", "Potency": "20.6 µM (active)"},
      {"smiles": "O=C(Nc1ccccc1-c1nc2ccccc2s1)c1cccnc1", "activity change, negative = inhibition": 9.41},
      {"smiles": "COc1ccc(-c2cccc(C(=O)Nc3cccc(C(=O)O)c3)c2)cc1", "Potency": "4.61 µM (active)"},
      {"smiles": "CC(C)(C)C(=O)Nc1ccc(-c2nc3ccccc3s2)cc1", "Potency": "0.0116 µM (active)"},
      {"smiles": "COc1ccc(C(=O)Nc2ccccc2C(=O)Nc2ccccc2C(=O)O)cc1", "Potency": "0.58 µM (active)"},
      {"smiles": "COc1ccc2nc(NC(=O)Cc3cccs3)sc2c1", "Potency": "7.3 µM (active)"},
      {"smiles": "CC(C)(C)NC(=O)c1ccccc1-c1nc2ccccc2s1", "activity change, negative = inhibition": -8.09},
      {"smiles": "COc1ccc(C(=O)Nc2ccccc2-c2nc3ccccc3s2)c(OC)c1", "activity change, negative = inhibition": -3.66},
      {"smiles": "COc1ccc(-c2nc3ccccc3s2)cc1O", "Potency": "0.146 µM (active)"},
      {"smiles": "Cc1c(NC(=O)c2cccs2)cccc1-c1nc2ccccc2s1", "Potency": "4.11 µM (active)"},
      {"smiles": "O=C(O)c1cccc(NC(=O)c2cccc(S(=O)(=O)N3CCc4ccccc43)c2)c1", "Potency": "23.1 µM (active)"},
      {"smiles": "Cc1c(NC(=O)C(C)(C)C)cccc1-c1nc2ccccc2s1", "Potency": "3.26 µM (active)"},
      {"smiles": "Cc1ccc(C(=O)O/N=C(\\N)c2ccccn2)c(Cl)c1", "Potency": "0.0146 µM (active)"},
      {"smiles": "O=C(Nc1cccc(-c2nc3ccccc3s2)c1)c1cc(-n2cnnc2)ccc1Cl", "Potency": "11.6 µM (active)"},
      {"smiles": "COc1cccc(-c2nc3ccccc3s2)c1", "Potency": "1.3 µM (active)"},
      {"smiles": "CC(C)c1ccc(-c2nc3ccccc3s2)cc1", "Potency": "0.0291 µM (active)"}
    ]}
  ]
}
